Calls of active or inactive are those of the source. The calls were made as follows: active = hit-call score of the fitted dose curve at least 0.9, where 1 is the maximum; inactive = score below 0.9.

The AC50 is the concentration at which the activity in the assay is half-maximal.

Details in all cases: mRNA level, 48 h; actives raise or lower the signal
Read-out in assay [1]: Interleukin 6 Receptor (IL6R), IL6R (gene 3570)
As to the kind of experiment: LTEA_HepaRG_IL6R: Life Technologies and Expression Analysis (LTEA) Assay for Interleukin 6 Receptor (IL6R) using HepaRG (AID 2283510).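 Also: differentiated human HepaRG liver cells in serum-free induction medium; TaqMan qRT-PCR signal normalized to ACTB GAPDH and POLR2A housekeeping genes.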 Put shortly:
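HepaRG, 48 h exposure, 8-pt half-log series, top 100 uM, 0.5% DMSO vehicle, duplicates. Read-out: TaqMan qRT-PCR of IL6R transcript, housekeeping-gene normalized. Gain or loss fitted relative to DMSO baseline.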

Read-out in assay [2]: Potassium channel subfamily K member 1 (KCNK1), KCNK1 (gene 3775)
As to the kind of experiment: LTEA_HepaRG_KCNK1: Life Technologies and Expression Analysis (LTEA) Assay for Potassium channel subfamily K member 1 (KCNK1) using HepaRG (AID 2283511). Put shortly:
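HepaRG, 48 h exposure, 8-pt half-log series top 100 uM, 0.5% DMSO vehicle, duplicates. Readout: KCNK1 transcript by qRT-PCR (Fluidigm array), housekeeping-normalized; bidirectional curve fit relative to DMSO baseline.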

Read-out in assay [3]: Keratin 19 (KRT19), KRT19 (gene 3880)
The assay can be described thus: LTEA_HepaRG_KRT19: Life Technologies and Expression Analysis (LTEA) Assay for Keratin 19 (KRT19) using HepaRG (AID 2283512). In a few lines:
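KRT19 transcript levels, measured by Fluidigm qRT-PCR against three housekeeping genes, are fitted for gain or loss of signal relative to DMSO. Human HepaRG cells receive test chemicals (top 100 uM, half-log steps, 0.5% DMSO) for 48 hours.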

Read-out in assay [4]: JUN Transcription Factor, JUN (gene 3725)
The assay can be described thus: LTEA_HepaRG_JUN: Life Technologies and Expression Analysis (LTEA) Assay for JUN Transcription Factor using HepaRG (AID 2283513). In a few lines:
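HepaRG, 48 h exposure, 8-pt half-log series top 100 uM, 0.5% DMSO, duplicate. JUN mRNA by qRT-PCR (Fluidigm), housekeeping-normalized (ACTB/GAPDH/POLR2A); bidirectional curve fit vs DMSO baseline.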

Read-out in assay [5]: Lipase C (LIPC), LIPC (gene 3990)
As to the kind of experiment: LTEA_HepaRG_LIPC: Life Technologies and Expression Analysis (LTEA) Assay for Lipase C (LIPC) using HepaRG (AID 2283514). In a few lines:
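HepaRG, 48 h exposure, 8-pt half-log series from 100 uM in 0.5% DMSO, duplicates. Readout: LIPC mRNA by Fluidigm qRT-PCR, housekeeping-normalized (ACTB/GAPDH/POLR2A). Gain or loss fitted bidirectionally against DMSO baseline.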

Read-out in assay [6]: Lipoprotein lipase (LPL), LPL (gene 4023)
The assay can be described thus: LTEA_HepaRG_LPL: Life Technologies and Expression Analysis (LTEA) Assay for Lipoprotein lipase (LPL) using HepaRG (AID 2283515). Put shortly: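 HepaRG, 48 h exposure, 8-pt half-log dilutions from 100 uM, 0.5% DMSO vehicle, duplicates; qRT-PCR (Fluidigm array) of LPL mRNA vs housekeeping genes; bidirectional curve fit relative to DMSO baseline.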

Read-out in assay [7]: MicroRNA 122 (MIR122), gene 406906
The assay can be described thus: LTEA_HepaRG_MIR122: Life Technologies and Expression Analysis (LTEA) Assay for MicroRNA 122 (MIR122) using HepaRG (AID 2283516). Also: the transcript read is the microRNA miR-122. Put shortly:
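qRT-PCR read-out (TaqMan, Fluidigm array), normalized to three housekeeping genes; HepaRG cells dosed 48 h at 8 concentrations up to 100 uM in 0.5% DMSO, duplicate; gain or loss fitted against DMSO baseline.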

Read-out in assay [8]: matrix metalloproteinase-10 (MMP10), MMP10 (gene 4319)
As to the kind of experiment: LTEA_HepaRG_MMP10: Life Technologies and Expression Analysis (LTEA) Assay for matrix metalloproteinase-10 (MMP10) using HepaRG (AID 2283517). In a few lines: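 Transcript levels come from Fluidigm qRT-PCR normalized to three housekeeping genes, with curves fitted bidirectionally against 0.5% DMSO. Human HepaRG cells were dosed for 48 hours at concentrations up to 100 uM.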

Read-out in assay [9]: matrix metalloproteinase-3 (MMP3), MMP3 (gene 4314)
The assay can be described thus: LTEA_HepaRG_MMP3: Life Technologies and Expression Analysis (LTEA) Assay for matrix metalloproteinase-3 (MMP3) using HepaRG (AID 2283519). Put shortly: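 qRT-PCR read-out of MMP3 mRNA (normalised to three housekeeping genes) in HepaRG liver cells after 48 h chemical exposure; 8-point half-log series, top 100 uM, 0.5% DMSO vehicle. Bidirectional curve fitting against DMSO baseline.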

Read-out in assay [10]: Paternally Expressed 10 (PEG10), PEG10 (gene 23089)
The assay can be described thus: LTEA_HepaRG_PEG10: Life Technologies and Expression Analysis (LTEA) Assay for Paternally Expressed 10 (PEG10) using HepaRG (AID 2283520). In a few lines:
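qRT-PCR read-out: PEG10 mRNA normalised to three housekeeping genes, fitted bidirectionally against 0.5% DMSO vehicle. HepaRG cells received test chemicals for 48 h in serum-free induction medium, 8 points, top 100 uM, half-log steps.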

Read-out in assay [11]: Nuclear factor NF-kappa-B p105 subunit (Homo sapiens) (UniProt P19838)
The assay can be described thus: LTEA_HepaRG_NFKB1: Life Technologies and Expression Analysis (LTEA) Assay for Nuclear Factor Kappa B Subunit 1 (NFKB1) using HepaRG (AID 2283521).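 As to outcome: differentiated human HepaRG liver cells in serum-free induction medium; TaqMan qRT-PCR transcript normalised to ACTB GAPDH and POLR2A housekeeping genes.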 Put shortly: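 HepaRG, 48 h exposure; 8-pt half-log series from 100 uM in 0.5% DMSO; duplicates. Readout: NFKB1 mRNA by qRT-PCR (Fluidigm arrays), housekeeping-normalized. Gain/loss fit vs DMSO baseline.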

Read-out in assay [12]: Protein phosphatase 2A (PPP2R4), PTPA (gene 5524)
As to the kind of experiment: LTEA_HepaRG_PPP2R4: Life Technologies and Expression Analysis (LTEA) Assay for Protein phosphatase 2A (PPP2R4) using HepaRG (AID 2283522). Put shortly: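 HepaRG, 48 h exposure, 8-pt half-log series from 100 uM, 0.5% DMSO vehicle, duplicates. Readout: PPP2R4 mRNA, Fluidigm qRT-PCR, housekeeping-normalized. Bidirectional curve fit vs DMSO baseline.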

Read-out in assay [13]: Phosphatase and tensin (PTEN), PTEN (gene 5728)
As to the kind of experiment: LTEA_HepaRG_PTEN: Life Technologies and Expression Analysis (LTEA) Assay for Phosphatase and tensin (PTEN) using HepaRG (AID 2283523). Put shortly: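 HepaRG, 48 h exposure, 8-pt half-log series from 100 uM top, 0.5% DMSO vehicle, duplicates. Readout: Fluidigm qRT-PCR of PTEN transcript; housekeeping normalization (ACTB, GAPDH, POLR2A). Gain or loss fitted relative to DMSO baseline.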

Read-out in assay [14]: solute carrier (SLC22A1), SLC22A1 (gene 6580)
The assay can be described thus: LTEA_HepaRG_SLC22A1: Life Technologies and Expression Analysis (LTEA) Assay for solute carrier (SLC22A1) using HepaRG (AID 2283524).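 As to AC50: differentiated human HepaRG liver cells in serum-free induction medium.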 Put shortly:
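qRT-PCR readout (TaqMan, Fluidigm arrays) of SLC22A1 transcript, normalized to three housekeeping genes; bidirectional curve fit relative to 0.5% DMSO vehicle. Differentiated human HepaRG cells, 48 h chemical exposure, top concentration 100 uM, half-log steps, eight points.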

Read-out in assay [15]: Pyruvate Dehydrogenase Kinase 4 (PDK4), PDK4 (gene 5166)
The assay can be described thus: LTEA_HepaRG_PDK4: Life Technologies and Expression Analysis (LTEA) Assay for Pyruvate Dehydrogenase Kinase 4 (PDK4) using HepaRG (AID 2283525). Put shortly:
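HepaRG (human liver line), 48 h chemical exposure, 8-pt half-log CRC top 100 uM, 0.5% DMSO vehicle, duplicates. Readout: TaqMan qRT-PCR of PDK4 mRNA, housekeeping-normalized; gain/loss fit relative to DMSO baseline.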

Read-out in assay [16]: NAD(P)H dehydrogenase [quinone] 1 (NQO1), NQO1 (gene 1728)
The assay can be described thus: LTEA_HepaRG_NQO1: Life Technologies and Expression Analysis (LTEA) Assay for NAD(P)H dehydrogenase [quinone] 1 (NQO1) using HepaRG (AID 2283526). In a few lines: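 qRT-PCR read-out (Fluidigm TaqMan), normalized to three housekeeping genes, after 48 h chemical exposure of HepaRG cells. Concentrations: eight points, top 100 uM, half-log steps, 0.5% DMSO vehicle. Gain or loss of signal fitted relative to DMSO.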

Read-out in assay [17]: Nuclear factor erythroid 2-related factor 2 (Homo sapiens) (UniProt Q16236)
The assay can be described thus: LTEA_HepaRG_NFE2L2: Life Technologies and Expression Analysis (LTEA) Assay for Nuclear factor erythroid 2-related factor 2 (NFE2L2) Transcription Factor using HepaRG (AID 2283527).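 As to outcome: TaqMan qRT-PCR transcript level normalised to ACTB GAPDH and POLR2A housekeeping genes.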 Put shortly: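 HepaRG, 48 h dosing, 8-pt half-log series from 100 uM in 0.5% DMSO, duplicates. Read-out: NFE2L2 mRNA by qRT-PCR (ACTB/GAPDH/POLR2A normalization). Bidirectional curve fit vs DMSO baseline.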

Read-out in assay [18]: succinate dehydrogenase complex iron sulfur subunit B (SDHB), SDHB (gene 6390)
The assay can be described thus: LTEA_HepaRG_SDHB: Life Technologies and Expression Analysis (LTEA) Assay for succinate dehydrogenase complex iron sulfur subunit B (SDHB) using HepaRG (AID 2283528). In a few lines: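 Readout is SDHB transcript level by qRT-PCR, normalised to three housekeeping genes and fitted bidirectionally against 0.5% DMSO vehicle. Human HepaRG cells were treated for 48 h at up to 100 uM.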

Read-out in assay [19]: Signal transducer and activator of transcription 3 (Homo sapiens) (UniProt P40763)
The assay can be described thus: LTEA_HepaRG_STAT3: Life Technologies and Expression Analysis (LTEA) Assay for Signal transducer and activator of transcription (STAT3) using HepaRG (AID 2283529). Put shortly: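 HepaRG, 48 h exposure, 8-pt half-log series (top 100 uM), 0.5% DMSO vehicle, duplicates. Readout: STAT3 transcript by Fluidigm qRT-PCR, housekeeping-normalized; bidirectional fit vs DMSO baseline.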

Read-out in another assay: MYC, MYC (gene 4609)
The assay can be described thus: LTEA_HepaRG_MYC: Life Technologies and Expression Analysis (LTEA) Assay for MYC using HepaRG (AID 2283518). Put shortly: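 HepaRG, ~100,000 cells/well, collagen I; 48 h plating; serum-free induction medium; 48 h dosing, duplicate, 100 uM top, half-log, 0.5% DMSO; total RNA → qRT-PCR MYC; gain/loss fit vs DMSO.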

Nuclear factor NF-kappa-B p105 subunit (Homo sapiens), sequence (P19838 whole entry, looked up): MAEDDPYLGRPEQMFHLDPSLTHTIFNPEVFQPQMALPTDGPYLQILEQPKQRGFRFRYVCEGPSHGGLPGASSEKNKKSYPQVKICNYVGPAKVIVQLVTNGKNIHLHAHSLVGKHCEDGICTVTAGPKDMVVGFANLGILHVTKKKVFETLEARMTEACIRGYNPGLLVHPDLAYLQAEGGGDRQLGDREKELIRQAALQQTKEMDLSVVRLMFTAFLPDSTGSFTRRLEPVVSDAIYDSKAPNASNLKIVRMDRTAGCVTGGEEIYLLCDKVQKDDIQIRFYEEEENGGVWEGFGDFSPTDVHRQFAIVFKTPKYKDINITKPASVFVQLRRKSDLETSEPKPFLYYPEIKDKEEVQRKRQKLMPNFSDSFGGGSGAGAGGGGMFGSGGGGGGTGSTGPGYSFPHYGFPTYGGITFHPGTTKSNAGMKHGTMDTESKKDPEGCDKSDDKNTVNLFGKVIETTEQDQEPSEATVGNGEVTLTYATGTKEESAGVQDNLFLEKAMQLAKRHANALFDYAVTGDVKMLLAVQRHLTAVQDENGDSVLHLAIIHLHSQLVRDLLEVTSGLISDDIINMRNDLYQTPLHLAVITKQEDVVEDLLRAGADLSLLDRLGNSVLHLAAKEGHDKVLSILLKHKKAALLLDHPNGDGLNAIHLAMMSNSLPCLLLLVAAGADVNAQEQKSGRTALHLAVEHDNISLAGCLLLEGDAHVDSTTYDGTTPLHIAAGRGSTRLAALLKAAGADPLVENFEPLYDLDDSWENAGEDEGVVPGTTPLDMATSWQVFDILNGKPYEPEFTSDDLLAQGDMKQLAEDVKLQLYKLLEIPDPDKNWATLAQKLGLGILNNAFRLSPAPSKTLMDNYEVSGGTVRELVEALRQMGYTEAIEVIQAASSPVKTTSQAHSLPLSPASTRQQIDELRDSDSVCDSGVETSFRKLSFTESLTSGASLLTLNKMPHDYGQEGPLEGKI
Nuclear factor erythroid 2-related factor 2 (Homo sapiens), sequence (Q16236 whole entry, looked up): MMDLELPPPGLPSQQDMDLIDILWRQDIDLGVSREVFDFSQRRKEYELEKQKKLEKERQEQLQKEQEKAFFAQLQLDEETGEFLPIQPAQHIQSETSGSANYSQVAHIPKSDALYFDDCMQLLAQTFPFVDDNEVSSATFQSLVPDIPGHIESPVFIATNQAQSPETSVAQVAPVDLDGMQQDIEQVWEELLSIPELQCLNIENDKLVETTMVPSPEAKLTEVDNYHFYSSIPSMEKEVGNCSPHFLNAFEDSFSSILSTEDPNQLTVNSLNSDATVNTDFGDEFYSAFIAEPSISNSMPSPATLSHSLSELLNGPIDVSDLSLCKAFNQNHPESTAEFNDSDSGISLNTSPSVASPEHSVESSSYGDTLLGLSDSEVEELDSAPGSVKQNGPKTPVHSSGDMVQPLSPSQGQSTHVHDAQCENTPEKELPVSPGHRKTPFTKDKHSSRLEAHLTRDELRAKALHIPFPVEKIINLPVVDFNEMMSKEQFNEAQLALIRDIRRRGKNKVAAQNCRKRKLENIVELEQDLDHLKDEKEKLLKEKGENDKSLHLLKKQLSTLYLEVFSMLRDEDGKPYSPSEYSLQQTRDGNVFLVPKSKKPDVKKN
Signal transducer and activator of transcription 3 (Homo sapiens), sequence (P40763 whole entry, looked up): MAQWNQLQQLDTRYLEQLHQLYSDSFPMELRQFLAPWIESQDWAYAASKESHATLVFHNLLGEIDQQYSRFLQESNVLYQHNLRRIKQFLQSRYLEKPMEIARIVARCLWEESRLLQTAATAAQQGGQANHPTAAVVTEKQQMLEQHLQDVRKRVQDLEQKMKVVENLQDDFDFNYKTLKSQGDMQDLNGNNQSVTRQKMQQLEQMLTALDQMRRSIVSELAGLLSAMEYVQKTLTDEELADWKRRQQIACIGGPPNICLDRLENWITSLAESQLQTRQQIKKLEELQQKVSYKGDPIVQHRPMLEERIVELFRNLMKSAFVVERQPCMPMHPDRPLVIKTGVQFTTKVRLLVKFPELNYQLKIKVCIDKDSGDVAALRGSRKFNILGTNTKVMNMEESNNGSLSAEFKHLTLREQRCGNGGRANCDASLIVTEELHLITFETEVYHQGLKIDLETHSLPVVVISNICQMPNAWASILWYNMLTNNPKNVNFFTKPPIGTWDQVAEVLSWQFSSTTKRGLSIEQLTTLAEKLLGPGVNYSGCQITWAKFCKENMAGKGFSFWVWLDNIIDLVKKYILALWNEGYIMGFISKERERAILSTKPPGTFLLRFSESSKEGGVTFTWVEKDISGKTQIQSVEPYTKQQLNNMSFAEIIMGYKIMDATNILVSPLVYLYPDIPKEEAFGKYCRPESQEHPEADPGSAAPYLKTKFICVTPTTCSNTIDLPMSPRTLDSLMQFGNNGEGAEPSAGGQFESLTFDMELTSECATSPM

Take `COC(=O)c1c(C(F)F)nc(C(F)(F)F)c(C2=NCCS2)c1CC(C)C`: the AC50 in [1] was 12.2 µM (active). In addition, the call in assay [2], in assay [3], in assay [4], in assay [5], in assay [6] and in [7] was inactive. Also, the call in [8], in assay [9], in assay [10], in assay [11], in assay [12] and in assay [13] was inactive. In addition, the call in assay [14], in assay [15], in assay [16], in assay [17], in assay [18] and in assay [19] was inactive.

Take `COC(=O)NS(=O)(=O)c1ccc(N)cc1`: the outcome in [2], in [3], in assay [4], in assay [5], in assay [6] and in assay [7] was inactive. Besides, the outcome in assay [8] was “inactive”; in the assay with MYC, MYC (gene 4609), “inactive”; in assay [9], “inactive”; in assay [10] it was “inactive”; in assay [11], “inactive”; in [12], “inactive”. In addition, the outcome in assay [13], in assay [14], in [15], in assay [16], in assay [17] and in [18] was inactive. Also, the call in assay [19] was inactive.

For the compound `CCOc1nc(C(Cl)(Cl)Cl)ns1`, the AC50 in assay [2] is 1.22 µM (active); in assay [4] it was 1.89 µM (active); in [5] it was 944 nM (active); in [6] it was 1.06 µM (active); in assay [7] it was 682 nM (active); with MYC, MYC (gene 4609), 1.03 µM (active). Moreover, the AC50 in assay [9] is 2.93 µM (active); in assay [11] it was 1.72 µM (active); in [12] it was 801 nM (active); in assay [13], 1.25 µM (active); in assay [14] it was 1.34 µM (active); in assay [15], 950 nM (active). In addition, the AC50 in [16] is 993 nM (active); in assay [17], 1.12 µM (active); in [19], 50 µM (active). The call in [3], in assay [8], in [10] and in assay [18] was inactive.
